# In the supplement of paper PMC6411743:
# ± gives the standard deviation of the averaged measurements. Of roughly 6,500 targets only a part is listed; those with the largest changes were picked by preference.
# What was measured:
# Assay in all cases: NP40-soluble protein abundance relative to vehicle (solubility fold change) (ratio); higher = more soluble protein in presence of ATP
# [1] = molecular target: T1, UniProt O95983|O95983-2|K7EIE8
# T1 sequence (whole entry): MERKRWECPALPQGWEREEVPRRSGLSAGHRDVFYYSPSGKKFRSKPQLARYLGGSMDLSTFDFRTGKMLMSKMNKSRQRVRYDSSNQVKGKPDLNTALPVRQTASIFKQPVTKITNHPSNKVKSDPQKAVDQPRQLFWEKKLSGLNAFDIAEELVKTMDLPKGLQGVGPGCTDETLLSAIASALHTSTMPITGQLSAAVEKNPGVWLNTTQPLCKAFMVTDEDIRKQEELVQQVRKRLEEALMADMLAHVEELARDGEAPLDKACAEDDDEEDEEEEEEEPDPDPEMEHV
# Outline: (§1)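 Jurkat crude lysate prepared with a Dounce homogeniser was treated at eight concentrations spanning 0.1 to 10 mM, 10 min at room temperature then 3 min at 37 °C. Solubilisation with 0.8% NP40 and benzonase and ultracentrifugation preceded TMT labelling of the supernatant for LC-MS/MS. Fold change against the detergent-processed vehicle was determined per replicate from vsn-normalised intensities, across three independent experiments.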
# [2] = molecular target: T2, UniProt P11177|P11177-2
# T2 sequence (whole entry): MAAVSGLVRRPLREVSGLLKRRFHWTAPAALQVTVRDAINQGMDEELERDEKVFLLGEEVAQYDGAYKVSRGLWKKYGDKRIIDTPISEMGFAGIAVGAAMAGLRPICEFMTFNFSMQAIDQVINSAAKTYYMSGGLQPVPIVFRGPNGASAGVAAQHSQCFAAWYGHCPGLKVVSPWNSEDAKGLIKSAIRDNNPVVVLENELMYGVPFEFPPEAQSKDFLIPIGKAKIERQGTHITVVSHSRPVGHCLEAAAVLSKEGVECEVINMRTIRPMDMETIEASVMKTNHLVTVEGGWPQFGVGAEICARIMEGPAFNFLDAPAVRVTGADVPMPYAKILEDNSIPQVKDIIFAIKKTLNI
# Outline: as §1
# [3] = molecular target: T3, UniProt P29728-2|A0A087X0V5|P29728
# T3 sequence (whole entry): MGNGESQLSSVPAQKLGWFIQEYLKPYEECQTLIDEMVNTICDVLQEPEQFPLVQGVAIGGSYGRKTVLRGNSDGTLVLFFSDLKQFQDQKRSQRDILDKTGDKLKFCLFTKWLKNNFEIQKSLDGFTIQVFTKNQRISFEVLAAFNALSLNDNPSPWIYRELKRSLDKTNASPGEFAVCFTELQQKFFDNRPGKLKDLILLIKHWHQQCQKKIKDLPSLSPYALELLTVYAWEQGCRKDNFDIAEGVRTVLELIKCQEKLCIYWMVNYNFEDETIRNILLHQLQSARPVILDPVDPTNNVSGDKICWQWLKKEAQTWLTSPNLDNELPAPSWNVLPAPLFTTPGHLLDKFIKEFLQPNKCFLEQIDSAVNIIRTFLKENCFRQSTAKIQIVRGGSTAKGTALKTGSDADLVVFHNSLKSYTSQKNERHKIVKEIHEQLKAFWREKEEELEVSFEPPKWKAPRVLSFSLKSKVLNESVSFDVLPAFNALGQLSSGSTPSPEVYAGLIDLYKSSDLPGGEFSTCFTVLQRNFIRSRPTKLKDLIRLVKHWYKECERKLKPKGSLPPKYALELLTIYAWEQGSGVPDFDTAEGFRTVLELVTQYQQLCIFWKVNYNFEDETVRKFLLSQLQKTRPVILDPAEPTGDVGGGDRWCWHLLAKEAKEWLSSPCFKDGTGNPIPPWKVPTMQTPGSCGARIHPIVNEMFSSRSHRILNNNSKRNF
# Outline: as §1
# [4] = molecular target: T4, UniProt P52594|P52594-2|P52594-3|P52594-4
# T4 sequence (whole entry): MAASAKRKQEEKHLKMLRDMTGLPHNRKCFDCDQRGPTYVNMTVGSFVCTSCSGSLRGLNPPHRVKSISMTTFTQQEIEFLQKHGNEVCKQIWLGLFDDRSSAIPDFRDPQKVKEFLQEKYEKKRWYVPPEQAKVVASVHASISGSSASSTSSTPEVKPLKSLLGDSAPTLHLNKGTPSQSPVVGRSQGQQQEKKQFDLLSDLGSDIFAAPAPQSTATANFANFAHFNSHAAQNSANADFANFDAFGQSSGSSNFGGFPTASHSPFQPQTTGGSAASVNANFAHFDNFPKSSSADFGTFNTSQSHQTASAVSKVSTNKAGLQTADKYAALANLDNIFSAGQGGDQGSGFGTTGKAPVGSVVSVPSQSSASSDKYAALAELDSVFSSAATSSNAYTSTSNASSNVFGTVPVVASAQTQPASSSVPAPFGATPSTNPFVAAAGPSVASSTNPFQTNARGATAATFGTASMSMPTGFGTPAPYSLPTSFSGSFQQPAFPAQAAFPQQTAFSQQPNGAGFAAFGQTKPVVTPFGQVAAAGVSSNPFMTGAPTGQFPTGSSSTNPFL
# Outline: as §1
# [5] = molecular target: T5, UniProt P52757|P52757-9
# T5 sequence (whole entry): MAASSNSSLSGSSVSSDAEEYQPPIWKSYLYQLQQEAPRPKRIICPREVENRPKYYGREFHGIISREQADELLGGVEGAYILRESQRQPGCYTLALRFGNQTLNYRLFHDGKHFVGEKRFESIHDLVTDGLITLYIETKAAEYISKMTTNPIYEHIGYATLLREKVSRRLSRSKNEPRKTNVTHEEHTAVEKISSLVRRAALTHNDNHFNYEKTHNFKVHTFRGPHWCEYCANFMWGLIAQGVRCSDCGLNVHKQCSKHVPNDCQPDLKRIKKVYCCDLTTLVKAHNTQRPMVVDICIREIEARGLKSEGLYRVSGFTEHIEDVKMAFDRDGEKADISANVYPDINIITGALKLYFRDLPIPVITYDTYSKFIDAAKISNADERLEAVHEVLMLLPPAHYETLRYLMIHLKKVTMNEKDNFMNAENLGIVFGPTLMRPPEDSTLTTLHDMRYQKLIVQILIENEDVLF
# Outline: as §1
# [6] = molecular target: T6, UniProt Q02040
# T6 sequence (whole entry): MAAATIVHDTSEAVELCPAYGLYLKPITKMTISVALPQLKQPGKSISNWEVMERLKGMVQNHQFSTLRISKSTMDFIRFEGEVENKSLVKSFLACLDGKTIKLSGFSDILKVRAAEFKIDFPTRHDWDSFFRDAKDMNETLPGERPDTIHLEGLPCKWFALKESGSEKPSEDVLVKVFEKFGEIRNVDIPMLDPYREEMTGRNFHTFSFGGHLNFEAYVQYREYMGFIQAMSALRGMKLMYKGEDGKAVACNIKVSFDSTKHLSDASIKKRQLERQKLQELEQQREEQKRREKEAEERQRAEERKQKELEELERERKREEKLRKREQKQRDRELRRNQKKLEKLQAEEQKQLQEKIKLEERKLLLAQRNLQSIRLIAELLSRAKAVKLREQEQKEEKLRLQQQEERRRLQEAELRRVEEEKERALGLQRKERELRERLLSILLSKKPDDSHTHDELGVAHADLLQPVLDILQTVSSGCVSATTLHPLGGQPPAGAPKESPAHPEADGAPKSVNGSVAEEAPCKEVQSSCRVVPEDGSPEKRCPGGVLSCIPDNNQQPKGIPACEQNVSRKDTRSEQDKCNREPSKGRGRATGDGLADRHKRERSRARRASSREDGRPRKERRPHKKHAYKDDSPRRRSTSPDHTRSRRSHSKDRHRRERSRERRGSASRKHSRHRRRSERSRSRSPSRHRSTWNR
# Outline: as §1
# [7] = molecular target: T7, YWHAZ (UniProt P63104)
# T7 sequence (whole entry): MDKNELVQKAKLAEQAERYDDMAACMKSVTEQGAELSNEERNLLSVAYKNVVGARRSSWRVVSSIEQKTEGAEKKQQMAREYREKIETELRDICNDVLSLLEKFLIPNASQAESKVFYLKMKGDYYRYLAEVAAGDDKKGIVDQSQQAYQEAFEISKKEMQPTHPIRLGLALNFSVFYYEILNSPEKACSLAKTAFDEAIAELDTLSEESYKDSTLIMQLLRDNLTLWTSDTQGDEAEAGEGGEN
# Outline: as §1
smiles,measurement,setting,value
Nc1ncnc2c1ncn2[C@@H]1O[C@H](COP(=O)(O)OP(=O)(O)OP(=O)(O)O)[C@@H](O)[C@H]1O [adenosine triphosphate],NP40-soluble protein abundance,[1]; concentration: 6mM,1.02 ± 0.16
same,NP40-soluble protein abundance,[1]; concentration: 8mM,1.01 ± 0.065
same,NP40-soluble protein abundance,[1]; concentration: 10mM,0.92 ± 0.082
same,NP40-soluble protein abundance,[2]; concentration: 1mM,1.14 ± 0.069
same,NP40-soluble protein abundance,[2]; concentration: 2mM,1.04 ± 0.041
same,NP40-soluble protein abundance,[2]; concentration: 4mM,1 ± 0.05
same,NP40-soluble protein abundance,[2]; concentration: 6mM,1.02 ± 0.18
same,NP40-soluble protein abundance,[2]; concentration: 8mM,1.05 ± 0.14
same,NP40-soluble protein abundance,[2]; concentration: 10mM,1.02 ± 0.12
same,NP40-soluble protein abundance,[3]; concentration: 1mM,1.73 ± 0.11
same,NP40-soluble protein abundance,[3]; concentration: 2mM,1.65 ± 0.019
same,NP40-soluble protein abundance,[3]; concentration: 4mM,1.7 ± 0.046
same,NP40-soluble protein abundance,[3]; concentration: 6mM,1.55 ± 0.12
same,NP40-soluble protein abundance,[3]; concentration: 8mM,1.74 ± 0.042
same,NP40-soluble protein abundance,[3]; concentration: 10mM,1.68 ± 0.047
same,NP40-soluble protein abundance,[4]; concentration: 1mM,0.945 ± 0.033
same,NP40-soluble protein abundance,[4]; concentration: 2mM,0.961 ± 0.012
same,NP40-soluble protein abundance,[4]; concentration: 4mM,0.963 ± 0.019
same,NP40-soluble protein abundance,[4]; concentration: 6mM,0.987 ± 0.037
same,NP40-soluble protein abundance,[4]; concentration: 8mM,0.93 ± 0.052
same,NP40-soluble protein abundance,[4]; concentration: 10mM,0.918 ± 0.033
same,NP40-soluble protein abundance,[5]; concentration: 1mM,0.952 ± 0.13
same,NP40-soluble protein abundance,[5]; concentration: 2mM,0.971 ± 0.14
same,NP40-soluble protein abundance,[5]; concentration: 4mM,1 ± 0.23
same,NP40-soluble protein abundance,[5]; concentration: 6mM,0.948 ± 0.094
same,NP40-soluble protein abundance,[5]; concentration: 8mM,0.989 ± 0.091
same,NP40-soluble protein abundance,[5]; concentration: 10mM,0.983 ± 0.12
same,NP40-soluble protein abundance,[6]; concentration: 1mM,1.4 ± 0.24
same,NP40-soluble protein abundance,[6]; concentration: 2mM,1.56 ± 0.34
same,NP40-soluble protein abundance,[6]; concentration: 4mM,1.8 ± 0.45
same,NP40-soluble protein abundance,[6]; concentration: 6mM,2.02 ± 0.41
same,NP40-soluble protein abundance,[6]; concentration: 8mM,2.19 ± 0.54
same,NP40-soluble protein abundance,[6]; concentration: 10mM,2.43 ± 0.62
same,NP40-soluble protein abundance,[7]; concentration: 1mM,0.892 ± 0.2
same,NP40-soluble protein abundance,[7]; concentration: 2mM,0.94 ± 0.045
same,NP40-soluble protein abundance,[7]; concentration: 4mM,0.896 ± 0.025
same,NP40-soluble protein abundance,[7]; concentration: 6mM,0.918 ± 0.17
same,NP40-soluble protein abundance,[7]; concentration: 8mM,0.8927 ± 0.0068
same,NP40-soluble protein abundance,[7]; concentration: 10mM,0.819 ± 0.066
